Screens (PubChem BioAssay)
The full list was thinned out, with hits kept by preference.
Pf Dd2 growth = qHTS Primary assay for Inhibitors of Plasmodium falciparum Dd2 growth in vitro. P. falciparum Dd2 growth, SYBR Green, 72 h. Potency, µM (top dose mostly 28.9 µM), without a hit: top-dose activity, negative = inhibition, hits mostly inhibitors. 120,000 tested, 4.3% active. AID 1347417, 2020; active = well fitted inhibition curve with a large enough effect;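 note: plate controls were DMSO vehicle for no effect and reference drug for full effect; nearly all actives have a fitted effect of over 65% in size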
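Infected erythrocytes (Dd2, 0.3% parasitemia, 2.5% hematocrit final) are added to compound in RPMI-1640/Albumax II medium, grown 72 h at 37C in low oxygen, then lysed with saponin/Triton-X containing SYBR Green and read by fluorescence.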
An asterisk follows results filed as active; i = inactive; [ ] = another dose, or the depositor's remark. Potency is the fitted concentration of half-maximal effect.

SMILES	Pf Dd2 growth
COc1ccc(CNC(=O)C2CCN(Cc3nc(-c4ccc(Cl)cc4)oc3C)CC2)cc1	24.4%
O=C([C@H]1C[C@@H](F)CN1S(=O)(=O)c1ccc(C(F)(F)F)cc1)N1CCOCC1	i
CC(C)(O)C1CCCN(C(=O)c2cc(COc3ccccc3F)[nH]n2)C1 (stereo not given)	-5.1%
CCOC(=O)C1CCN(c2nc3ccccc3nc2Cl)CC1	i
CO[C@H]1[C@H](NC(=O)c2cc3ccccc3[nH]2)c2ccccc2C12CCNCC2	-5.5%
CCC(=O)N1CCN(c2nc3c(s2)CC(C(=O)NCc2ccc(F)cc2)CC3)CC1 (stereo not given)	-29.3%
CN(C)CCNC(=O)c1c(OCC2CC2)cc(=O)n2c1CCOCC2	-12.2%
Cc1ccc2sc(N(CCCN(C)C)C(=O)c3ccco3)nc2c1C	8.91µM*
O=[N+]([O-])c1cccc(-c2noc([C@@H]3Cc4nc[nH]c4CN3Cc3ccc(F)cc3)n2)c1	10µM*
COCCn1ccnc1C1CCCN(c2ncnc3c2CCC3)C1 (stereo not given)	3.9%
COc1ccccc1C(=O)Nc1cccc(-c2nnc3n2CCCC3)c1	4.47µM*
O=C(O)C[C@@H]1CCN(C(=O)C2CCC2)C[C@@H]1CCN1CCC(n2c(=O)[nH]c3ccccc32)CC1	12.3%
Cc1cc(C)c2c(C(=O)N(C)Cc3nc(C)no3)cc(C)nc2c1	-15.2%
O=C(NCCc1ccc(Cl)cc1)c1cc(-c2cnccc2Cl)c2cccn2n1	-4.3%
COc1ccc(OC)c(-c2cc(-c3ccccc3)nc3c(C)noc23)c1	i
Cc1ccc2nc(Cl)c3cc(C(=O)NCCCN(C)Cc4ccccc4)sc3c2c1	7.94µM*
Cc1ccc(CN2CCSc3ccc(C(=O)NCc4ccc(OC(C)C)cc4)cc32)cc1	-23.6%
CCCN1CCN(c2ncnc3sc(C(=O)Nc4ccc(OC(F)(F)F)cc4)c(C)c23)CC1	5.01µM*
COc1ccc(C(=O)NCC2CCOC2)cc1OC1CCN(C(C)C)CC1 (stereo not given)	-14.5%
O=S1(=O)NC2(CCN(CCc3ccccc3)C2)COc2ncccc21 (stereo not given)	0.7%
COCC(=O)NC1CCCc2c1[nH]c1ccc(F)cc21 (stereo not given)	-14.4%
CC(C)NC(=O)CCC[C@@H]1[C@H]2CCCN3CCC[C@@H](CN1Cc1ccccc1)[C@@H]23	i
CC(C)CCNC(=O)C1CCC(CNS(=O)(=O)c2cccc3nsnc23)CC1 (stereo not given)	3.16µM*
Cc1ccc(-n2c(=O)c3cccnc3n2CC(=O)Nc2cc(Cl)ccc2C)cc1	9.1%
O=C(c1ncn[nH]1)N1CCc2ccc(S(=O)(=O)NCC3CCCO3)cc2C1 (stereo not given)	17.3%
SMILES	Pf Dd2 growth
CCCS(=O)(=O)N1CCCC(Cc2noc(-c3ccccc3)n2)C1 (stereo not given)	i
CCCC1=Nc2cc(C(=O)NCCc3ccc(OCC)cc3)ccc2Sc2ccccc21	-28.9%
O=S(=O)(c1ccc(F)cc1)N1CCC(OC2CCN(Cc3ccccc3)CC2)CC1	i
COc1ccc(Cl)cc1-c1ccc2c(c1)C(=O)N1CCN(C(=O)C3CC3)C[C@@H]1C(=O)N2	12.6µM*
CCCn1cc(-c2ccncc2)cc1C(=O)N1CCN(c2ccccc2OC)CC1	3.98µM*
O=C(c1ccc2c(c1)OCO2)N1CC(Oc2ccc(F)c(F)c2)C1	9.4%
Cc1ccc(-n2ncc(C(=O)Nc3ccc(C)c(F)c3)c2C2CCN(C(=O)OC(C)(C)C)CC2)cc1C	-16.4%
CC(C)(C)c1ccc(-c2cc(C[C@H]3CNCC[C@H]3CC(=O)NCc3ccc(F)cc3)no2)cc1	-2.9%
O=C(CCc1nc(C2CCCN2C(=O)c2ccccc2)no1)Nc1ccc(F)cc1F (stereo not given)	0.1%
COCC(=O)N1CCC2(CC1)OC(=O)N(CCOc1ccccc1)C2(C)c1cccnc1 (stereo not given)	-24.6%[44.1 µM]
O=C(NCc1ccc(Cl)cc1)c1cc2ccc3cccnc3c2[nH]1	-17.2%
CN1CCCC2(C1)CN(C)c1ccc(C(=O)NCCc3ccccc3)cc12 (stereo not given)	-26.6%[44.1 µM]
COc1ccccc1NC(=O)c1c(NC(=O)c2cccs2)sc2c1CCC(C(C)(C)C)C2 (stereo not given)	7.5%
Cc1nc(C)c(C(=O)NC2CC(c3nnc(Cn4ccnc4)n3C)C2)s1 (stereo not given)	-5.3%
C[C@H]1[C@@H]2[C@@H](O)C([C@H](C)C(=O)NC(C)(C)C)CC[C@@]2(C)CC[C@@H]1NC(=O)c1cccc(F)c1 (stereo not given in full)	-4.7%
CC(C)C(=O)N1Cc2ccccc2CC2(CCCCN2Cc2ccncc2)C1 (stereo not given)	8.91µM*
CCCn1c2ccc(C)cc2c2nnc(SCCN3CCCCC3)nc21	8.91µM*
Cn1cc(CN2CCCC2c2ccccn2)c(-c2ccc(Oc3ccccc3)cc2)n1 (stereo not given)	7.08µM*
CN(CC1CCOCC1)C(=O)c1c(F)cccc1Cl	24.4%
CC1(c2ccccc2)N(Cc2ccccc2F)C(=O)OC12CCN(C(=O)CN1CCOCC1)CC2 (stereo not given)	i
CCCCNC(=O)CC(c1ccc(OC)cc1OC)c1c[nH]c2c(CC)cccc12 (stereo not given)	i
Fc1ccc(Nc2cc3c(cn2)CN(Cc2ccncc2)CCN3)cc1Cl	7.08µM*
COC(=O)[C@@H]1C[C@H](NC(=O)c2ccc(Oc3ccccc3)cc2)CN1C	0.1%
CN1CCCN(S(=O)(=O)c2ccccc2F)c2ccccc21	-26.5%
Cc1ccc(-c2nc(C(=O)NCc3ccc(F)cc3F)no2)cc1	59.5%
SMILES	Pf Dd2 growth
O=C(O)c1ccnc(-c2ccnc(NCCN3CCCCC3=O)n2)c1	-2.8%
COC[C@H]1CCCN1C[C@H]1CN2CC[C@H]1C[C@@H]2CNC(=O)Nc1ccc(OC)cc1	1.1%[44.1 µM]
COC(=O)c1ccc(COC(=O)C2=CN(C)S(=O)(=O)N=C2C)o1	3.8%
Cc1nc(C)c(C(=O)N2C[C@@H](Oc3cccnc3)C[C@H]2C(=O)NC2CC2)s1	11.9%
CN(C)C[C@@H]1CN(S(C)(=O)=O)C[C@H]1N	i
CCN(CC)C(=O)[C@@H]1CCCN1C1(C(=O)NC)COC1	16.8%[44.1 µM]
CC1=C[C@@H](CN2CCN(c3ncccn3)CC2)[C@H](C(C)C)C[C@H]1Cc1nnc(-c2cncn2C)o1	-5.8%
Cc1ccc2c(c1)N1C(=O)OC[C@@H]1CCN(C(=O)NC1CCCCC1)C2	2.8%[44.1 µM]
CC(=O)NCC(=O)N1Cc2ccccc2CC2(CCN(C)C2)C1 (stereo not given)	5.7%
CC(NC(=O)C1CCCO1)C(=O)N1CCN(c2ccccn2)CC1 (stereo not given)	-5.8%
COc1ccc(-c2ccc3c(c2)C(=O)N2C[C@H](O)C[C@H]2C(=O)N3)cc1	i
CC(=O)Nc1ccc(S(=O)(=O)N2C[C@@H]3C[C@H](C2)c2ccc(-c4ccc5ccccc5c4)c(=O)n2C3)cc1	-27.2%
COc1cccc(-c2nc3cnccn3c2NCCC(=O)NC2CCCCCC2)c1	i
COCCc1nncn1C1CCN(C(=O)c2cc(C)cc(C)c2)CC1	-4.7%
O=C(NC1CCCC1)c1ccc2c(c1)N(Cc1ccccc1Cl)C(=O)c1ccccc1S2	-9.1%
O=C(NCc1cccnc1)[C@@H]1C[C@@H](O)CN1C1CCN(C(=O)Cc2ccccc2)CC1	6.7%
